The results in this text go back to PubChem BioAssay (NCI).

What all share (assay): NCI-60 one-dose screen, 48 h (100 = growth as untreated, 0 = no growth, -100 = all killed)
Holding throughout (conditions): 10 µM unless noted

The subject of assay [1] is SK-MEL-2 melanoma.
The subject of assay [2] is EKVX NSCLC.
Assay [3] deals with SN12C renal.
In assay [4] the test system is UO-31 renal.
The subject of assay [5] is TK-10 renal.
In assay [6] the test system is ACHN renal.
For assay [7], the system named is CAKI-1 renal.
Assay [8] relates to A498 renal.
Assay [9] deals with CCRF-CEM leukemia.
Assay [10] relates to MOLT-4 leukemia.
Assay [11] has as its system RPMI-8226 leukemia.
Assay [12] relates to OVCAR-8 ovarian.
Assay [13] has as its system OVCAR-5 ovarian.
The subject of assay [14] is OVCAR-4 ovarian.
In assay [15] the test system is SK-OV-3 ovarian.
In assay [16] the test system is IGROV1 ovarian.
In assay [17] the test system is OVCAR-3 ovarian.
Assay [18] concerns HS 578T breast.
The test system of assay [19] is NCI/ADR-RES ovarian.

Each structure is given as a SMILES string. About 83,000 compounds went through this panel and 20% of them were active in at least one assay; those are over-represented in the sample as a whole.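 Interpretation: 100, growth as untreated; towards 0, rising growth inhibition; 0, no net growth; 0 to -100, cell death. Compounds scoring below 10 were considered active.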 Values without a mark were called inactive. Activity calls are given as the source filed them.

As to `COc1ccc(-c2nn(C(=O)c3cc(OC)c(OC)c(OC)c3)c3cc(N)ccc23)cc1`, the growth in [1] was 55.8%; in assay [2], 30.8%; in assay [3], 22.9%; in assay [4], 23.7%; in assay [5] it was 60.8%; in assay [6], 11.4%. The growth in [7] is 46.2%; in assay [8], -8.28% (active); in assay [9] it was 17%; in [10], 13.7%; in assay [11], 21.7%; in assay [12], 15.9%. Also, the growth in assay [13] is 39.2%; in [14], 58.1%; in assay [15], 31.5%; in assay [16], 23.9%; in [17] it was 0.527% (active); in assay [18] it was 35%. In addition, in [19], the growth is 15.6%.
Regarding `CCCSc1nc2ccc(C)cc2cc1/C=[N+](\[O-])c1ccccc1`, the growth was 68.8% in assay [1]; 80.6% in assay [2]; 26.1% in assay [3]; 44.7% in [4]; 89.5% in assay [5]; 49.2% in [6]. Also, the growth in assay [7] is 70.5%; in [8], 74.6%; in assay [9], 11.2%; in assay [10], 27.2%; in assay [11], 17.1%; in assay [12], 12.4%. Further, the growth in assay [13] was 74.3%; in assay [14], 55%; in assay [15], 75.1%; in [16], 44.4%; in assay [17] it was -12% (active); in [18] it was 48.6%. The growth in assay [19] was 7.89% (active).
With `C#Cc1cccc(NC(=O)Nc2ccccc2NC(=O)CCl)c1`, the growth in [1] is -56% [8.25 µM] (active); in assay [2], 71.9% [8.25 µM]; in assay [3] it was -68.6% [8.25 µM] (active); in assay [4] it was -97.7% [8.25 µM] (active); in assay [5], -27.8% [8.25 µM] (active); in [6], -84.1% [8.25 µM] (active). Moreover, the growth was -85.2% [8.25 µM] (active) in assay [7]; -93.4% [8.25 µM] (active) in assay [8]; 22.2% [8.25 µM] in assay [9]; 24.5% [8.25 µM] in [10]; 10.7% [8.25 µM] in assay [11]; -13.6% [8.25 µM] (active) in assay [12]. Moreover, the growth in assay [13] is -26% [8.25 µM] (active); in [14], -33.4% [8.25 µM] (active); in assay [15], 85.3% [8.25 µM]; in assay [16], -54.4% [8.25 µM] (active); in assay [17] it was -74.8% [8.25 µM] (active); in assay [18], -1.15% [8.25 µM] (active). In addition, the growth in [19] is -2.56% [8.25 µM] (active).
For the compound `Oc1ccc(-c2nc3ccc4[nH]ncc4c3c3c2CCCC3)c2cccnc12`, the growth in [1] was 5.36% (active); in assay [2], -23.1% (active); in assay [3], 4.02% (active); in assay [4], -30.4% (active); in assay [5] it was 17.4%; in assay [6] it was 2.65% (active). Besides, the growth was -25.7% (active) in [7]; -25.7% (active) in assay [8]; 4.86% (active) in assay [9]; 5.17% (active) in [10]; -6.23% (active) in assay [11]; 9.31% (active) in assay [12]. For the same compound, the growth in assay [13] is 21.9%; in [14], 10.2%; in assay [15], -0.881% (active); in [16], 6.65% (active); in assay [17], 18.3%; in assay [18], -14.7% (active). The growth in assay [19] is 7.95% (active).
With `CN(C)c1ccc2nc3ccc(=[N+](C)C)c([N+](=O)[O-])c-3sc2c1`, the growth is 47.2% in [1]; 25% in assay [2]; 39.6% in assay [3]; 51.7% in assay [4]; 71.3% in assay [5]; 27.9% in assay [6]. Further, the growth is 43.1% in assay [7]; 68.5% in assay [8]; 12.7% in assay [9]; 15.5% in [10]; 21.5% in assay [11]; 12.7% in assay [12]. The growth was -7.81% (active) in assay [13]; 0.851% (active) in assay [14]; 59.2% in [15]; 20% in assay [16]; -12.5% (active) in assay [17]; 37% in [18]. The growth in [19] is 7.62% (active).
With `CN1CCN(c2ccc(-c3ccc4ncc(C#N)c(Nc5ccc(F)c(Cl)c5)c4c3)cc2)CC1`, the growth in assay [1] was 48.3%; in [2] it was 54.4%; in [3], 59.9%; in assay [4], 30.4%; in [5] it was 36.3%; in assay [6], 18.9%. For the same compound, the growth is 33.8% in assay [7]; -7.38% (active) in assay [8]; 13.1% in assay [9]; 35.7% in assay [10]; 4.87% (active) in assay [11]; 47.9% in assay [12]. Besides, the growth was 57.6% in [13]; 46.8% in assay [14]; 27% in assay [15]; 11.4% in assay [16]; 59.8% in [17]; 43.3% in assay [18]. In assay [19], the growth is 50.5%.
For `O=C(CS(=O)c1oc(-c2cccs2)nc1S(=O)(=O)c1ccc(Br)cc1)c1ccccc1` (stereo not given), the growth in assay [1] is 89.3%; in assay [2] it was 111%; in assay [3], 96.2%; in assay [4], 80.3%; in assay [5], 104%; in [6] it was 94.1%. Moreover, the growth in [7] was 90.9%; in assay [8], 49.1%; in [9], 94.1%; in assay [10] it was 94.2%; in assay [11] it was 91.8%; in assay [12], 91.4%. Besides, the growth in assay [13] is 89.2%; in assay [14], 75.2%; in assay [16], 101%; in [17] it was 103%; in assay [18], 79.5%; in [19] it was 93.8%.
As for `O=C(Nn1c(NCC(=O)N2c3ccccc3Sc3ccccc32)nnc1-c1ccc(O)cc1)c1ccccc1`, the growth was 101% in assay [1]; 103% in [2]; 90.9% in [3]; 91.1% in assay [4]; 104% in assay [5]; 98.8% in assay [6]. In addition, the growth in assay [7] was 101%; in assay [8], 100%; in assay [9], -2.21% (active); in [10], 125%; in assay [11], 101%; in assay [12], 104%. Moreover, the growth was 90.4% in assay [13]; 101% in assay [15]; 102% in assay [16]; 114% in assay [17]; 108% in [18]; 93.7% in assay [19].
